Source: the supplement of paper PMC12819154, “High-throughput peptide-centric local stability assay extends protein–ligand identification to membrane proteins, tissues and bacteria” (Nature Structural & Molecular Biology, 2025)

compound: Nc1ncnc2c1ncn2[C@@H]1O[C@H](COP(=O)(O)OP(=O)(O)OP(=O)(O)O)[C@@H](O)[C@H]1O [adenosine 5'-triphosphate]; experiment: log2 fold change of tryptic peptide abundance, ligand vs vehicle (limited proteolysis) (log2 ratio); higher = more trypsin-susceptible (destabilized); details: ligand concentration: 5 mM; sample: E. coli desalted lysate; replicate design: treated before aliquoting
Experimental: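 HT-PELSA: desalted E. coli K-12 BW25113 lysate (with 12 mM MgCl2) incubated with 5 mM ATP (pH 7) or water for 30 min at 25 C, then a 4 min trypsin pulse at 22 C. Peptides were quantified by DIA-MS (4 replicates). Value is the peptide log2 fold change (treated/control); negative = stabilized. Scale: negative = ligand-stabilized region.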
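Also: lysate desalted by size exclusion to strip endogenous ATP, peptide intensities built from DIA-NN precursor signals, and peptides missing any value discarded before comparison.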

UniProt P36566, sequence (P36566 whole entry): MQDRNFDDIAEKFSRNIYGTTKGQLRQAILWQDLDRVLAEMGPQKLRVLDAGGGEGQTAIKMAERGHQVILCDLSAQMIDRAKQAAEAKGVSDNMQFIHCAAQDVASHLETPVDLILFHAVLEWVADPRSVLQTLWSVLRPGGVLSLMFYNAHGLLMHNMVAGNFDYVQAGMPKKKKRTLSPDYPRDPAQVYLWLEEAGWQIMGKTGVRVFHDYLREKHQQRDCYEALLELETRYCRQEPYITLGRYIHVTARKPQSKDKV
UniProt P67910, sequence (P67910 whole entry): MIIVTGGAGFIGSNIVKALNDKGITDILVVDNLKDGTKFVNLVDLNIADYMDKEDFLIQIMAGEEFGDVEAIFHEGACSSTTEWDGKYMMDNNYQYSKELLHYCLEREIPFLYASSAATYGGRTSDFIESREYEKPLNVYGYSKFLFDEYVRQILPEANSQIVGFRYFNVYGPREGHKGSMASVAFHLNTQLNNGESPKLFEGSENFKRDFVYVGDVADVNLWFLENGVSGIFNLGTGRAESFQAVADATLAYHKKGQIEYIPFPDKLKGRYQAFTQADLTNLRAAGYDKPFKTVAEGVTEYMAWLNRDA
UniProt Q46927, sequence (Q46927 whole entry): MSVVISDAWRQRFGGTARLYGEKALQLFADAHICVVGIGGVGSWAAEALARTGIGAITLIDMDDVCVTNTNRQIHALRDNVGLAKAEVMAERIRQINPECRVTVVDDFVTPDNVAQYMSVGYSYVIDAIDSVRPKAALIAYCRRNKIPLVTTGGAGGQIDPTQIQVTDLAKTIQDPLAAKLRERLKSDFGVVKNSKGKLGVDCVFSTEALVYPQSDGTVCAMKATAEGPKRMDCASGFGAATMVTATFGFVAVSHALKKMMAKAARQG
UniProt P00959, sequence (P00959 whole entry, looked up): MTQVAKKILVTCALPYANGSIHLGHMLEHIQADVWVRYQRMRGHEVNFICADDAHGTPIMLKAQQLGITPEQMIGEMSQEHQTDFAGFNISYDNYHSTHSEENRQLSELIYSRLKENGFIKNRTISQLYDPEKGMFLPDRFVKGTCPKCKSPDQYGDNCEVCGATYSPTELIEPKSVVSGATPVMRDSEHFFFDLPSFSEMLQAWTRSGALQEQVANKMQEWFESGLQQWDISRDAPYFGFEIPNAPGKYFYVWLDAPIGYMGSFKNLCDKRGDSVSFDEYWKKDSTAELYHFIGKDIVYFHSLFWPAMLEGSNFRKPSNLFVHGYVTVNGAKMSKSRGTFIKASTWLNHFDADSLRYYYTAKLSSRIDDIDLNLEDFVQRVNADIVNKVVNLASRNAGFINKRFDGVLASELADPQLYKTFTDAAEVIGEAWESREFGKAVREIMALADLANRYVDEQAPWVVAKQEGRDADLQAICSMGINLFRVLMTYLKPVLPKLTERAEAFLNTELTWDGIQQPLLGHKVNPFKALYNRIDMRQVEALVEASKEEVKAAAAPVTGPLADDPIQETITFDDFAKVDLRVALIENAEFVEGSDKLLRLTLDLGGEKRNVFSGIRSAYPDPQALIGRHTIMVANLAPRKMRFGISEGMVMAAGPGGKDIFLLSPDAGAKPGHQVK
UniProt P15254, sequence (P15254 whole entry): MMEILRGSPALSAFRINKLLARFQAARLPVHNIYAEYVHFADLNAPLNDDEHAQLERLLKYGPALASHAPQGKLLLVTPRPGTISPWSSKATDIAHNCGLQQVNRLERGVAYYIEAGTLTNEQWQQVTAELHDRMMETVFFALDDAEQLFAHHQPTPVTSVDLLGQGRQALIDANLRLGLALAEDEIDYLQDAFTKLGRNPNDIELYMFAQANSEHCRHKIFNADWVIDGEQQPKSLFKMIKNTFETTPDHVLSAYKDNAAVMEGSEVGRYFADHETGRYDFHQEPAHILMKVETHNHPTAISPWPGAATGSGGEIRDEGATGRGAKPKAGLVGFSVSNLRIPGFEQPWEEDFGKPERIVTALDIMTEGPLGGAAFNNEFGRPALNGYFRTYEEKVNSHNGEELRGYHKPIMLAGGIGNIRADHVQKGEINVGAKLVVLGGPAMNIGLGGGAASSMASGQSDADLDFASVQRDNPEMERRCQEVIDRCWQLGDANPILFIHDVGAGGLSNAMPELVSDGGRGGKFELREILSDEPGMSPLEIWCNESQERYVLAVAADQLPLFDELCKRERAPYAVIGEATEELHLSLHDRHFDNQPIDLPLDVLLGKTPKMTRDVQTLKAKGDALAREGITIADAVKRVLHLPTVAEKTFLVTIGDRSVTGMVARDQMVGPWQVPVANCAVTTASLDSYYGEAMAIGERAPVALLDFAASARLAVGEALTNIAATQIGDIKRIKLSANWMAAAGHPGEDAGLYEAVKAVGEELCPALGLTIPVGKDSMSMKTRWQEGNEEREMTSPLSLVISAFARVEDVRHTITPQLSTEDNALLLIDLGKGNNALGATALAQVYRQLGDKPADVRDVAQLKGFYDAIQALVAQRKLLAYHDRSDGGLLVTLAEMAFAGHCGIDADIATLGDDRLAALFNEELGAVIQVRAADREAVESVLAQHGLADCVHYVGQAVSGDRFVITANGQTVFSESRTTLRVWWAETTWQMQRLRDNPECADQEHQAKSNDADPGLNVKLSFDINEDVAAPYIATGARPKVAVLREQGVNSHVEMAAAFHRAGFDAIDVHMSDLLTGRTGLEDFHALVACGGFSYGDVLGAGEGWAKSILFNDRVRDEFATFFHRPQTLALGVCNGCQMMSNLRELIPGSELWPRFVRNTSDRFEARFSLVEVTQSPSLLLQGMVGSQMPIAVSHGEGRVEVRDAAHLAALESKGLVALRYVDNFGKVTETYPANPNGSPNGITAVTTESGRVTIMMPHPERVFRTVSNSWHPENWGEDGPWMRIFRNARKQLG
UniProt P24230, sequence (P24230 whole entry): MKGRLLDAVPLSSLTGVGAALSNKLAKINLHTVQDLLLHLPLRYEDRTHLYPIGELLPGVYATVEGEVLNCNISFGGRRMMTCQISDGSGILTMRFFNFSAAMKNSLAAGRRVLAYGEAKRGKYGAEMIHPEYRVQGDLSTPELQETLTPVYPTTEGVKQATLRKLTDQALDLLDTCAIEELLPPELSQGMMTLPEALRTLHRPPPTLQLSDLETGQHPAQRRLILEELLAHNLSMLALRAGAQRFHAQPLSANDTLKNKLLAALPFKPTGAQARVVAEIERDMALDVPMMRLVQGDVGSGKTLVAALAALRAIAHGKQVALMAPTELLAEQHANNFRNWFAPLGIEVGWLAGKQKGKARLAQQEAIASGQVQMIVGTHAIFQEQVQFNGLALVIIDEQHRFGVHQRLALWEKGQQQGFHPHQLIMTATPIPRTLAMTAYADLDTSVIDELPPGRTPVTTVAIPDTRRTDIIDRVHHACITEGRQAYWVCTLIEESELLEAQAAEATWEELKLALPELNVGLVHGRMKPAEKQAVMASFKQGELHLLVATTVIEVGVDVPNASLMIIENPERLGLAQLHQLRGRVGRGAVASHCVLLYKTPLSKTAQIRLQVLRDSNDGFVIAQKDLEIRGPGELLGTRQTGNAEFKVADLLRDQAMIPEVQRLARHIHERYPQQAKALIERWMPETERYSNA
UniProt P77302, sequence (P77302 whole entry): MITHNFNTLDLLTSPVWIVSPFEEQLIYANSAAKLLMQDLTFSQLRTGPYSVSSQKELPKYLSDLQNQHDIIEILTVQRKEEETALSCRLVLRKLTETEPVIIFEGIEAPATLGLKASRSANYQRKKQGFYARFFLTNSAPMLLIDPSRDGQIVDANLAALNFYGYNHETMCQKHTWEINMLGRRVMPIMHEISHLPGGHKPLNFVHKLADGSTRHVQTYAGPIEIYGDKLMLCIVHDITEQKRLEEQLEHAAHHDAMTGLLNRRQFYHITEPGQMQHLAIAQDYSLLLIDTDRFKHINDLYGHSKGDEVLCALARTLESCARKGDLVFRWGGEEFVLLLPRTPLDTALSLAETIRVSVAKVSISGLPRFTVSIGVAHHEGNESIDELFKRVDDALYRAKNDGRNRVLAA
UniProt P37766, sequence (P37766 whole entry): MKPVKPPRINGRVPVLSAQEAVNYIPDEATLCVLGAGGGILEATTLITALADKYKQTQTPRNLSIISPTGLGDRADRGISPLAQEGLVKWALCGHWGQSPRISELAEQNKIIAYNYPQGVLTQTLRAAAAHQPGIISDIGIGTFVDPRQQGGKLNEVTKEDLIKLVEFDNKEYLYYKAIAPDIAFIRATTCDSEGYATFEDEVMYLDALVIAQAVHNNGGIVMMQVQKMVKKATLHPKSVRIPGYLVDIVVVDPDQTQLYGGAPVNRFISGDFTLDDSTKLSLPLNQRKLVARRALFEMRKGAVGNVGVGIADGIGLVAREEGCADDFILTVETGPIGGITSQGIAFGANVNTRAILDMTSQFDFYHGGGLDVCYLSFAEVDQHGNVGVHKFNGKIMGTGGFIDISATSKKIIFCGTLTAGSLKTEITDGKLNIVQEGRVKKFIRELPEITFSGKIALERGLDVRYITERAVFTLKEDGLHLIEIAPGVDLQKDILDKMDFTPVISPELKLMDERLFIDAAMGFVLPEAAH
UniProt P00934, sequence (P00934 whole entry): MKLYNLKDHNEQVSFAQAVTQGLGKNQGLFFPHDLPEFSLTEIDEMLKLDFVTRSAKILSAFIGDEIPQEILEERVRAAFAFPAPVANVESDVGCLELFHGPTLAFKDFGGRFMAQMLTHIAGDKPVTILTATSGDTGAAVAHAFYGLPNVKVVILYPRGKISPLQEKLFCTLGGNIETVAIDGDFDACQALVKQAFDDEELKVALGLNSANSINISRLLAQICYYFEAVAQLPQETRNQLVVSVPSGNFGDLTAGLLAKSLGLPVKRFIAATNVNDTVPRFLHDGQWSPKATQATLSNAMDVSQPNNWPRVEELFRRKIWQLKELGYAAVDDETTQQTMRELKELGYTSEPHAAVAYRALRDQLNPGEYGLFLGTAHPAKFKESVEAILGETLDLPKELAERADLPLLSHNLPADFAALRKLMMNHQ

Which log2 fold change does the source give for “UniProt P37766 (peptide sequence: AIAPDIAFIR, peptide start residue: 178)” here?
The log2 fold change was -0.633.

For “UniProt P24230 (peptide sequence: TLVAALAALR, peptide start residue: 303)”, which log2 fold change is on record?
The log2 fold change was -1.21.

With “UniProt P36566 (peptide sequence: TLSPDYPR, peptide start residue: 179)” as the target, how does the log2 fold change read?
Its log2 fold change is -1.28.

With “UniProt Q46927 (peptide sequence: QINPECR, peptide start residue: 95)” as the target, how does the log2 fold change read?
The log2 fold change was -2.51.

How did the log2 fold change turn out when “UniProt P00934 (peptide sequence: LYNLKDHNEQVSFAQAVTQGLGK, peptide start residue: 3)” was run?
Its log2 fold change is -1.05.

“UniProt P00959 (peptide sequence: HTIMVANLAPRK, peptide start residue: 630)” was tested. Which log2 fold change did it give?
The log2 fold change was -0.728.

With “UniProt P77302 (peptide sequence: KEEETALSCR, peptide start residue: 80)” as the target, how does the log2 fold change read?
The log2 fold change was -1.39.

How did the log2 fold change turn out when “UniProt P67910 (peptide sequence: YFNVYGPR, peptide start residue: 167)” was run?
The log2 fold change was -0.736.

With “UniProt P15254 (peptide sequence: QALIDANLR, peptide start residue: 169)” as the target, how does the log2 fold change read?
Its log2 fold change is -0.778.
